The values that follow come from PubChem BioAssay (EPA / NIEHS).

Each structure is given as a SMILES string. Values joined by “and” are separate entries in the source; they are usually repeats but may differ in a detail not shown here. Equal values may be shown once. Results filed as inconclusive are left out. The source holds several records for some structures; these can differ, active in one and inactive in another. Active and inactive are the calls of the source. Rule for the calls: active = hit-call score of the fitted dose curve at least 0.9, where 1 is the maximum; inconclusive = response in the unintended direction; inactive = score below 0.9. Where a SMILES comes first, the peptide text is derived from it. Bridges are numbered along the chain shown (N, C = ends). [ ]: non-standard residue; d: D form. The star is where a group is joined. Ileψ(thiazoline)Cys = CC[C@H](C)[C@H](N)C1=N[C@H](C(=O)*)CS1; dOrn = NCCC[C@@H](N)C(=O)O

Assay [1] can be described thus: TOX21_p53_BLA_p2_viability: Viability Assessment in the Tox21 HCT-116 p53 Agonism Beta-lactamase Assay, Phase 2 (AID 2283591).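 Note: compound exposure lasted 16 h at 37 °C; actives lower the ATP signal meaning cytotoxicity.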 A digest of the protocol: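 Cytotoxicity readout: CellTiter-Glo ATP luminescence, 30 min at room temperature, after the beta-lactamase read. Cells were HCT116 exposed 16 h at 37C to compounds pin-transferred at 217-fold dilution from DMSO stocks.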

The target in assay [2] is Cellular tumor antigen p53 (Homo sapiens) (UniProt P04637). Put plainly: TOX21_p53_BLA_p2_ratio: Tox21 HCT-116 p53 Agonism Beta-lactamase Assay, Ratio, Phase 2 (AID 2283592). The procedure, abridged:
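HCT116 cells carrying a p53-responsive beta-lactamase reporter were plated, incubated 5 h at 37C, then dosed with compounds in DMSO (217-fold dilution) for 16 h. CCF4-AM substrate was added for 2 h at room temperature; the 460/530 nm emission ratio gave gain-of-signal activity relative to DMSO.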

Assay [3] is described as follows: TOX21_p53_BLA_p3_viability: Viability Assessment in the Tox21 HCT-116 p53 Agonism Beta-lactamase Assay, Phase 3 (AID 2283593).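 Note: cells exposed to compound for 16 h before reading.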 The procedure, abridged: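 Cellular ATP was quantified by CellTiter-Glo luminescence, read after 30 min at room temperature. Beforehand, HCT116 cells (4000/well) received compound 5 h post-seeding, 217-fold diluted from DMSO, then incubated 16 h at 37C.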

Assay [4] addresses Cellular tumor antigen p53 (Homo sapiens) (UniProt P04637). Put plainly: TOX21_p53_BLA_p3_ratio: Tox21 HCT-116 p53 Agonism Beta-lactamase Assay, Ratio, Phase 3 (AID 2283596). The procedure, abridged:
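HCT116 p53-bla cells (4000/well) given compound in DMSO (217-fold dilution) after 5 h, incubated 16 h at 37C. CCF4-AM substrate 2 h at room temperature; 460/530 nm emission ratio, gain fitted against DMSO.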

A short description of assay [5]: TOX21_p53_BLA_p4_viability: Viability Assessment in the Tox21 HCT-116 p53 Agonism Beta-lactamase Assay, Phase 4 (AID 2283597).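 Note: hits lower the luminescence signal meaning cytotoxicity.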 The procedure, abridged: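 HCT116 p53-bla cells (4000/well) rested 5 h at 37C, then received compounds in DMSO (217-fold dilution) for 16 h at 37C, 5% CO2. CellTiter-Glo was added after the CCF4-AM read, and luminescence was read after 30 min at room temperature.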

Assay [6] deals with Cellular tumor antigen p53 (Homo sapiens) (UniProt P04637). Put plainly: TOX21_p53_BLA_p5_ratio: Tox21 HCT-116 p53 Agonism Beta-lactamase Assay, Ratio, Phase 5 (AID 2283599). The procedure, abridged:
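Beta-lactamase reporter ratio (blue 460 nm over green 530 nm, 405 nm excitation) after 2 h CCF4-AM loading, in HCT-116 cells exposed 16 h at 37 C to compounds pinned at 217-fold dilution. Increases relative to DMSO baseline scored.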

The nature of assay [7]: TOX21_p53_BLA_p5_viability: Viability Assessment in the Tox21 HCT-116 p53 Agonism Beta-lactamase Assay, Phase 5 (AID 2283600). A digest of the protocol: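 Cells were plated at 4000/well, rested 5 h at 37C, then given compounds in DMSO (217-fold dilution) for 16 h at 37C, 5% CO2. Following the CCF4-AM beta-lactamase read, CellTiter-Glo was added and luminescence was read after 30 min at room temperature.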

The target in assay [8] is Cellular tumor antigen p53 (Homo sapiens) (UniProt P04637). In words: TOX21_p53_BLA_p4_ratio: Tox21 HCT-116 p53 Agonism Beta-lactamase Assay, Ratio, Phase 4 (AID 2283601). A digest of the protocol: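 Signal is the blue/green (460nm/530nm) ratio of cleaved versus uncleaved CCF4-AM substrate, read after 2 h substrate loading. Cells were HCT116 carrying the p53-responsive beta-lactamase reporter, dosed 16 h at 37C, 5% CO2; CellTiter-Glo measured in parallel.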
Chain of Cellular tumor antigen p53 (Homo sapiens) (P04637 whole entry, looked up): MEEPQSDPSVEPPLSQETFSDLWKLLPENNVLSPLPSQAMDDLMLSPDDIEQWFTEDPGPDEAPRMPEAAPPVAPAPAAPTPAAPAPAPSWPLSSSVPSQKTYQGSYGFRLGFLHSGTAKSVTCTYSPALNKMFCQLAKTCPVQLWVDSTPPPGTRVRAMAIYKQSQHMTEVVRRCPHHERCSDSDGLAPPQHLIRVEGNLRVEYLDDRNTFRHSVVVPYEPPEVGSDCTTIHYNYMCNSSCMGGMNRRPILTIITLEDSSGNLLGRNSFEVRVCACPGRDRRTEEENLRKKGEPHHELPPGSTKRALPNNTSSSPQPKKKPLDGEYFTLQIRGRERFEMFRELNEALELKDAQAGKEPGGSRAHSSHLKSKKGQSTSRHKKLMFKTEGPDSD

As for `CCCC(C)c1ccccc1O` (stereo not given), the molecule was classed as inactive in assay [1], in assay [2], in assay [3], in assay [4], in assay [5] and in assay [6]. Further, in assay [7], the molecule was called inactive.

For orientation: AC50 means the midpoint of the concentration-response curve, whichever way the signal moves. Regarding `CC(=O)Oc1ccc(C(c2ccc(OC(C)=O)cc2)c2ccccn2)cc1`, the molecule was called inactive in assay [1], in assay [3], in assay [6], in assay [7] and in assay [8]. The AC50 in assay [2] is 11.4 µM (active) and 2.16 µM (active); in assay [4], 1.55 µM (active) and 3.98 µM (active); in assay [5], 1.4 µM (active) and 2.68 µM (active); in assay [6], 1.18 µM (active); in assay [8], 5.22 µM (active).

In the case of `CCOc1ccc([N+](=O)[O-])cc1`, the molecule was called inactive in assay [1] and in assay [2]. Also, the AC50 in assay [3] was 70.9 µM (active); in assay [4], 80.9 µM (active); in assay [5], 46.7 µM (active); in assay [6], 84.9 µM (active); in assay [7], 61.1 µM (active); in assay [8], 81.5 µM (active).

In the case of `COc1ccccc1/C=C/C=O`, the molecule was called inactive in assay [1], in assay [2], in assay [3], in assay [4], in assay [5] and in assay [6]. Besides, in assay [7], the outcome was inactive.

For `O=C(O)c1cc(O)c(O)c(O)c1`, the outcome in assay [1], in assay [2], in assay [3], in assay [4], in assay [5] and in assay [6] was inactive. Moreover, the molecule was called inactive in assay [7] and in assay [8].

Turning to `CC(CO)(CO)C(=O)O`, the molecule was called inactive in assay [1], in assay [2], in assay [3], in assay [4], in assay [5] and in assay [6]. Also, the call in assay [7] was inactive.

`CCCCCCCCOc1ccc(C(=O)O)cc1`: the result in assay [1], in assay [2], in assay [5], in assay [6] and in assay [7] was inactive. In addition, the AC50 is 45.7 µM (active) in assay [3] and 79.4 µM (active) in assay [4].

Regarding `CC(S)C(=O)NCC(=O)O` (stereo not given), the result in assay [1], in assay [2], in assay [3], in assay [4], in assay [5] and in assay [6] was inactive. In addition, in assay [7], the outcome was inactive.

Consider `NC1(c2ccc(-c3nc4ccn5c(=O)[nH]nc5c4cc3-c3ccccc3)cc2)CCC1`, for which the molecule was called inactive in assay [1], in assay [2], in assay [3], in assay [4], in assay [6] and in assay [7]. For the same molecule, the result in assay [8] was inactive. In addition, the AC50 in assay [5] is 8.62 µM (active).

As to `O=C1[C@H]2CCCC[C@H]2C(=O)N1CCCCN1CCN(c2nsc3ccccc23)CC1`, the outcome in assay [1], in assay [2], in assay [3], in assay [4], in assay [5] and in assay [6] was inactive. Also, the result in assay [7] was inactive.

As for `CC(C)[C@H](N)C(=O)OCC(CO)OCn1cnc2c(=O)[nH]c(N)nc21` (stereo not given in full), the result in assay [1], in assay [2], in assay [3], in assay [4], in assay [5] and in assay [6] was inactive. In addition, the result in assay [7] was inactive.

With `CC(C)c1ccc2oc3nc(N)c(C(=O)O)cc3c(=O)c2c1`, the result in assay [1], in assay [2], in assay [3], in assay [4], in assay [5] and in assay [6] was inactive. For the same molecule, the molecule was classed as inactive in assay [7].

As for `CC(C)=CCC/C(C)=C/CC/C(C)=C/CC/C(C)=C/CC1=C(C)C(=O)c2ccccc2C1=O`, the molecule was classed as inactive in assay [1], in assay [2], in assay [3], in assay [4], in assay [5] and in assay [6]. Besides, in assay [7], the outcome was inactive.

Consider `COc1ccc2c(c1)OC(C)(C)C(c1ccccc1)C2c1ccc(OCCN2CCCC2)cc1` (stereo not given), for which the molecule was classed as inactive in assay [1] and in assay [2]. Further, the half-maximal activity concentration (AC50) is 35.3 µM (active) in assay [3]; 43.8 µM (active) in assay [4]; 43.5 µM (active) in assay [5]; 36.7 µM (active) in assay [6]; 33.5 µM (active) in assay [7].

For `COc1ccc(C(=O)CC(=O)c2ccc(C(C)(C)C)cc2)cc1`, the molecule was classed as inactive in assay [1], in assay [3], in assay [4], in assay [5], in assay [6] and in assay [7]. Besides, the outcome in assay [8] was inactive. In addition, the AC50 in assay [2] was 18.5 µM (active).

As for `CC(C)[C@@H]1CC[C@@H](C)C[C@H]1OC(=O)c1ccccc1O`, the call in assay [1], in assay [2], in assay [4], in assay [5], in assay [6] and in assay [7] was inactive. Moreover, in assay [3], the AC50 is 37.3 µM (active).

Consider `CC(=O)OCCN(CCOC(C)=O)c1ccc(N=Nc2ccc([N+](=O)[O-])cc2C#N)cc1`, for which the molecule was classed as inactive in assay [1], in assay [2], in assay [3], in assay [4], in assay [5] and in assay [6]. Further, the result in assay [7] and in assay [8] was inactive.

On to `CCOC(=O)c1cc(-c2ccccc2)nc2ccc(C)cc12`, for which the molecule was classed as inactive in assay [1], in assay [2], in assay [3], in assay [4], in assay [5] and in assay [6]. For the same molecule, in assay [7], the call was inactive.

For the molecule `Nc1ccc(F)cc1F`, the call in assay [1], in assay [2], in assay [3], in assay [4], in assay [5] and in assay [6] was inactive. For the same molecule, in assay [7], the molecule was classed as inactive.

Take `C[C@@H]1CCC2[C@@H](C)[C@@H](O)O[C@@H]3O[C@@]4(C)CC[C@@H]1[C@@]23OO4` (stereo not given in full): the molecule was classed as inactive in assay [1], in assay [2], in assay [3], in assay [4], in assay [5] and in assay [6]. In addition, the outcome in assay [7] and in assay [8] was inactive.

In the case of `CC[C@H](C)[C@H](N)C1=N[C@H](C(=O)N[C@@H](CC(C)C)C(=O)N[C@H](CCC(=O)O)C(=O)N[C@H](C(=O)N[C@H]2CCCCNC(=O)[C@H](CC(N)=O)NC(=O)[C@@H](CC(=O)O)NC(=O)[C@H](Cc3cnc[nH]3)NC(=O)[C@@H](Cc3ccccc3)NC(=O)[C@H]([C@@H](C)CC)NC(=O)[C@@H](CCCN)NC2=O)[C@@H](C)CC)CS1` ({Ileψ(thiazoline)Cys}-L[dE]IK[dOrn]I[dF]H[dD]N; lactam 4-C), the call in assay [1], in assay [2], in assay [3], in assay [4], in assay [5] and in assay [6] was inactive. In assay [7], the result was inactive.

`Cc1cccc(CN2CCN(C(c3ccccc3)c3ccc(Cl)cc3)CC2)c1` (stereo not given): the result in assay [1], in assay [2], in assay [3], in assay [4], in assay [5] and in assay [6] was inactive. Further, the molecule was called inactive in assay [7].

Turning to `O=C1CCCCO1`, the molecule was classed as inactive in assay [1], in assay [2], in assay [3], in assay [4], in assay [5] and in assay [6]. Besides, the call in assay [7] was inactive.
